Laboratory results published in the supplement of paper PMC6089552.
Out of some 3,200 compounds screened, about 300 (9.4%) showed activity. Only a selection was taken, and actives are over-represented in it overall.

Test system: A673/TR/shEF
Test: cell viability (LOESS-normalised, relative to median of negative controls) (log2 ratio); higher = more viable cells (less compound effect), active = hit call of the paper (over 3 MAD below the median)
Details: treatment time: 72 h
Outline: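 A673/TR/shEF Ewing sarcoma cells (1,500 per well, 384-well plates) were grown with or without doxycycline to induce EWS-FLI1 shRNA knockdown, starting 24 h before compounds. Library compounds at two or more concentrations, with DMSO controls, were added for three days. Cell viability was read by CellTiter-Glo luminescence on an Envision reader, then LOESS-corrected per plate, divided by the median of negative controls and log2-transformed. Hits were wells at least three median absolute deviations from the median of all screened wells.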

[1] = 0.25 µM, library screen: screen1, EWS-FLI1 expression: high (no doxycycline)
[2] = 0.25 µM, library screen: screen1, EWS-FLI1 expression: low (doxycycline-induced shRNA knockdown)
[3] = 2.5 µM, library screen: screen1, EWS-FLI1 expression: high (no doxycycline)
[4] = 2.5 µM, library screen: screen1, EWS-FLI1 expression: low (doxycycline-induced shRNA knockdown)
[5] = 0.25 µM, library screen: screen2, EWS-FLI1 expression: high (no doxycycline)
[6] = 0.25 µM, library screen: screen2, EWS-FLI1 expression: low (doxycycline-induced shRNA knockdown)
[7] = 2.5 µM, library screen: screen2, EWS-FLI1 expression: high (no doxycycline)
[8] = 2.5 µM, library screen: screen2, EWS-FLI1 expression: low (doxycycline-induced shRNA knockdown)
[9] = 0.103 µM, library screen: screen3, EWS-FLI1 expression: high (no doxycycline)
[10] = 0.103 µM, library screen: screen3, EWS-FLI1 expression: low (doxycycline-induced shRNA knockdown)
[11] = 0.308 µM, library screen: screen3, EWS-FLI1 expression: high (no doxycycline)
[12] = 0.308 µM, library screen: screen3, EWS-FLI1 expression: low (doxycycline-induced shRNA knockdown)
[13] = 0.926 µM, library screen: screen3, EWS-FLI1 expression: high (no doxycycline)
[14] = 0.926 µM, library screen: screen3, EWS-FLI1 expression: low (doxycycline-induced shRNA knockdown)
[15] = 2.8 µM, library screen: screen3, EWS-FLI1 expression: high (no doxycycline)
[16] = 2.8 µM, library screen: screen3, EWS-FLI1 expression: low (doxycycline-induced shRNA knockdown)
[17] = 8.3 µM, library screen: screen3, EWS-FLI1 expression: high (no doxycycline)
[18] = 8.3 µM, library screen: screen3, EWS-FLI1 expression: low (doxycycline-induced shRNA knockdown)
[19] = 25 µM, library screen: screen3, EWS-FLI1 expression: high (no doxycycline)
[20] = 25 µM, library screen: screen3, EWS-FLI1 expression: low (doxycycline-induced shRNA knockdown)

Measured: cell viability (log2)

CC(=O)O[C@H]1C[C@@H](OC(C)=O)C(C)(C)C2CC(=O)[C@]3(C)C(CC[C@@]4(C)[C@H](C(=O)O)OC(=O)C5OC543)[C@]21C (some centres undefined)
inactive: [1] 0.123 | [2] 0.114 | [3] 0.0482 | [4] 0.118

CCC(=O)NCC1OC(n2cnc3c(NCc4ccccc4)ncnc32)C(O)C1O (centres undefined)
inactive: [5] 0.0412 | [6] 0.0737 | [7] 0.224 | [8] 0.113

COC(=O)C[C@H]1C(C)(C)C(=O)[C@@H]2CC3=C4CC(OC)O[C@@H](c5ccoc5)[C@]4(C)CCC3[C@@]1(C)C2=O (some centres undefined)
inactive: [1] 0.115 | [2] 0.14 | [3] 0.0882 | [4] 0.172

COc1ccc(-c2coc3cc(OC(C)=O)cc(OC(C)=O)c3c2=O)cc1
inactive: [1] 0.0854 | [2] -0.00831 | [3] 0.156 | [4] 0.114

COc1c(O)cc2occ(-c3ccc(O)cc3)c(=O)c2c1O
inactive: [1] 0.15 | [2] 0.0261 | [3] 0.0979 | [4] 0.0895

CC(=O)O[C@H]1CC[C@]2(C)[C@H]3CC=C4[C@@H]5CC(C)(C)CC[C@]5(C(=O)O)CC[C@@]4(C)[C@]3(C)CC[C@H]2C1(C)C
inactive: [1] 0.0325 | [2] 0.0553 | [3] 0.0391 | [4] 0.0458

Cc1nnc(C(C)C)n1C1C[C@H]2CC[C@@H](C1)N2CC[C@H](NC(=O)C1CCC(F)(F)CC1)c1ccccc1 (some centres undefined)
inactive: [9] 0.00773 | [10] 0.0537 | [11] 0.179 | [12] 0.0864 | [13] 0.11 | [14] 0.0142 | [15] 0.152 | [16] 0.0241 | [17] 0.00455 | [18] 0.0886 | [19] 0.0767 | [20] 0.0769

C=C1C(=O)OC2CC1C(OC(C)=O)C/C(C)=C/CC/C(C)=C\CCC2(C)O (centres undefined)
inactive: [1] 0.18 | [2] 0.0249 | [3] 0.0625 | [4] -0.139

O=C1c2ccc(O)cc2OC(c2cc(O)c(O)c(O)c2)C1O (centres undefined)
inactive: [1] 0.0896 | [2] 0.0484 | [3] 0.165 | [4] 0.11

Nc1nc(Cl)nc2c1ncn2[C@@H]1O[C@H](CO)[C@@H](O)[C@H]1O
inactive: [5] 0.323 | [6] 0.0766 | [7] 0.0971 | [8] -0.0176

Nc1nc(Cl)nc2c1ncn2[C@H]1C[C@H](O)[C@@H](CO)O1
inactive: [9] 0.0389 | [10] -0.0254 | [11] 0.0133 | [12] 0.0217 | [13] 0.0147 | [14] 0.0591 | [15] -0.0664 | [16] 0.0972 | [18] -0.0455
active: [17] -0.402 | [19] -1.32 | [20] -0.402

Nc1nc(Cl)nc2c1ncn2[C@@H]1O[C@H](COP(=O)(O)OP(=O)(O)OP(=O)(O)O)[C@H](O)C1O (some centres undefined)
inactive: [5] 0.146 | [6] 0.0571 | [7] 0.0213 | [8] 0.0355

OC[C@H]1O[C@@H](n2cnc3c(NC4CCCC4)nc(Cl)nc32)[C@H](O)[C@@H]1O
inactive: [5] 0.143 | [6] 0.038 | [7] 0.169 | [8] 0.0636

Nc1ncnc2c1ncn2[C@H]1C[C@H](O)[C@@H](CO)O1
inactive: [1] 0.0888 | [2] 0.137 | [3] 0.0495 | [4] 0.162

Nc1nc(Cl)nc2c1ncn2[C@@H]1O[C@H](CO)[C@@H](O)[C@@H]1F
active: [15] -0.287 | [17] -1.27 | [19] -3.63 | [20] -0.69
inactive: [9] 0.0438 | [10] 0.0567 | [11] 0.104 | [12] 0.0694 | [13] -0.027 | [14] 0.0481 | [16] 0.0753 | [18] -0.0627
